The source made the active and inactive calls. Unless noted, the rule behind the calls is not given here.

A short description of experiment [1]: compound effects on lung adenocarcinoma cell viability – A549, calcein-AM fluorescence, 48 h, basal, profiling panel (AID 1162). Note: test concentration not given here. Particulars: higher = more signal.
Experiment [2] is described as follows: compound effects on differentiated 3T3-L1 adipocyte viability – cell-based, 3T3-L1 adipocytes, calcein-AM fluorescence, 48 h, basal, profiling panel (AID 1163). Note: test concentration not given here. The settings on record: 3T3-L1 adipocytes viability, higher = more signal.
A short description of experiment [3]: compound effects on hepatocellular carcinoma cell viability – HepG2, calcein-AM fluorescence, 48 h, basal, profiling panel (AID 1164). Note: test concentration not given here. The settings on record: higher = more signal.
A short description of experiment [4]: compound effects on multiple myeloma cell viability – MM1S, calcein-AM fluorescence, 48 h, basal, profiling panel (AID 1165).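 Note: viability of MM1S multiple myeloma cells under basal unstimulated conditions; test concentration not given here.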 The settings on record: higher = more signal.
A short description of experiment [5]: calcein-AM signal in unstimulated myeloma cells – cell-based, calcein-AM fluorescence, 48 h, PK04 Diversity Set, profiling panel (AID 1166).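 Note: cells grown under basal conditions without added stimulus; test concentration not given here.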 The settings on record: RPMI8226 myeloma viability, higher = more signal.
Experiment [6] is described as follows: JC-1 mitochondrial signal, unstimulated HepG2 cells – cell-based, JC-1 fluorescence, 24 h, 100 nL compound, profiling panel (AID 1167). Note: test concentration not given here. Particulars: HepG2 mitochondrial potential, higher = more signal.
A short description of experiment [7]: JC-1 mitochondrial signal, unstimulated adipocytes – cell-based, JC-1 fluorescence, 3T3-L1 adipocytes, 24 h, 100 nL compound, profiling panel (AID 1168). Note: test concentration not given here. Particulars: JC-1 mitochondrial fluorescence, higher = more signal, called active from +8 up or from −8 down.
Experiment [8] is described as follows: JC-1 mitochondrial signal, unstimulated myeloma cells – cell-based, JC-1 fluorescence, RPMI8226, 24 h, 100 nL compound, profiling panel (AID 1169). Note: test concentration not given here. Particulars: JC-1 mitochondrial potential fluorescence, higher = more signal.
Experiment [9] in a line: JC-1 mitochondrial signal, unstimulated MM1S myeloma – cell-based, JC-1 fluorescence, 24 h, 100 nL compound, profiling panel (AID 1170). Note: test concentration not given here. Particulars: MM1S mitochondrial potential, higher = more signal.
The nature of experiment [10]: resazurin metabolic signal in A549 cells – cell-based, resazurin fluorescence, 24 h, PK04 Diversity Set, profiling panel (AID 1171). Note: test concentration not given here. The settings on record: A549 viability, higher = more signal, called active from +8 up or from −8 down.
Experiment [11] can be described thus: resazurin metabolic signal in HepG2 cells – cell-based, resazurin fluorescence, 24 h, PK04 Diversity Set, profiling panel (AID 1172). Note: test concentration not given here. Particulars: HepG2 viability, higher = more signal.
Experiment [12] is described as follows: budding yeast growth changes without added modifier – OD600, strain BY4716, 24 h, basal condition, primary screen (AID 1173). The settings on record: S. cerevisiae BY4716 growth, OD600, 24 h; higher = more signal, called active from +8 up or from −8 down.
The nature of experiment [13]: viability profiling in MM1S myeloma cells – cell-based, resazurin fluorescence, basal, 24 h, PK04 Diversity Set, profiling panel (AID 1174). Note: test concentration not given here. Particulars: higher = more signal, called active from +8 up or from −8 down. On the technique in general: Resazurin is reduced to fluorescent resorufin, in cell work by metabolically active cells.
The target of experiment [14] is Dihydroorotate dehydrogenase (quinone), mitochondrial (Plasmodium falciparum (isolate 3D7)) (UniProt Q08210). The experiment in a line: inhibition of P. falciparum DHODH – biochemical, C-terminal His tag, absorbance 600 nm, primary screen (AID 1175).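 Note: recombinant parasite enzyme with a five histidine tag at its C terminus; test concentration not given here.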 The settings on record: PfDHODH enzyme, DCIP absorbance 600 nm; higher = more signal, called active from +8 up or from −8 down.

Experiment [15] is described as follows: inhibition of PAO1 biofilm formation – strain PAO1, LB-PBS medium, absorbance 600 nm, primary screen (AID 1176). Note: test concentration not given here. The settings on record: P. aeruginosa PAO1 growth/biofilm, A600, 12 h; higher = more signal.
Experiment [16] is described as follows: growth modulation of vineyard yeast isolate – strain RM11-1a, OD600, basal, 24 h, primary screen (AID 1177).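 Note: cultures grown under basal conditions with no added stressor; test concentration not given here.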 The settings on record: S. cerevisiae RM11-1a growth, OD600, 24 h; higher = more signal, called active from +8 up or from −8 down.
A short description of experiment [17]: growth of efflux-deficient E. coli DRC39 – strain DRC39, OD650, 24 h, E. coli filamentation inducers, primary screen (AID 1178).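 Note: growth measured as culture turbidity by optical density at 650 nm; test concentration not given here.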 The settings on record: E. coli DRC39 acrAB, higher = more signal, called active from +8 up or from −8 down.
Experiment [18] is described as follows: growth of efflux-deficient E. coli DRC39 – strain DRC39, OD650, 48 h, E. coli filamentation inducers, primary screen (AID 1179).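 Note: screen aims at cell division blockers that make cells filament.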 Particulars: E. coli DRC39 delta-acrAB growth, higher = more signal, called active from +8 up or from −8 down.
Experiment [19] can be described thus: viability profiling in RPMI8226 myeloma cells – cell-based, resazurin fluorescence, basal, 24 h, PK04 Diversity Set, profiling panel (AID 1180).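 Note: RPMI8826 multiple myeloma cell line at 5000 cells per well; test concentration not given here.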 Particulars: higher = more signal.
The target in experiment [20] is E3 ubiquitin-protein ligase XIAP (Homo sapiens) (UniProt P98170). The experiment in a line: small molecules binding XIAP protein – biophysical, small-molecule microarray, fluorescence 635 nm, primary screen (AID 1181).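 Note: score merges 667 nm emission and signal to noise over triplicate slides.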 The settings on record: higher = more signal.
E3 ubiquitin-protein ligase XIAP (Homo sapiens), sequence (P98170 whole entry, looked up): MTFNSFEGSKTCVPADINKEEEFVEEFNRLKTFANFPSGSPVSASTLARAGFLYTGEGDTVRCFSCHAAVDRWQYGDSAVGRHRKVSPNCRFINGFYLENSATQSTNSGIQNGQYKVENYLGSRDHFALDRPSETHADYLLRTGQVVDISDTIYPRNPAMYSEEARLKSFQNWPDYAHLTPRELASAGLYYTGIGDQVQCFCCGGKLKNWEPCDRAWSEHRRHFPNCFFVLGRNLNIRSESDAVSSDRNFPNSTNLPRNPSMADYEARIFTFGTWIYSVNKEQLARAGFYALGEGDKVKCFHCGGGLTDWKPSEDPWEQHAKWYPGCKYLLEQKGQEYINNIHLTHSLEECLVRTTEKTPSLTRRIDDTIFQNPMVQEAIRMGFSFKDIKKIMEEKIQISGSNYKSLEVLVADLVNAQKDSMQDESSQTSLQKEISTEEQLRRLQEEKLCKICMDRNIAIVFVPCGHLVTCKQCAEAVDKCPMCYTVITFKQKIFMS

Dihydroorotate dehydrogenase (quinone), mitochondrial (Plasmodium falciparum (isolate 3D7)), sequence (Q08210 whole entry, looked up): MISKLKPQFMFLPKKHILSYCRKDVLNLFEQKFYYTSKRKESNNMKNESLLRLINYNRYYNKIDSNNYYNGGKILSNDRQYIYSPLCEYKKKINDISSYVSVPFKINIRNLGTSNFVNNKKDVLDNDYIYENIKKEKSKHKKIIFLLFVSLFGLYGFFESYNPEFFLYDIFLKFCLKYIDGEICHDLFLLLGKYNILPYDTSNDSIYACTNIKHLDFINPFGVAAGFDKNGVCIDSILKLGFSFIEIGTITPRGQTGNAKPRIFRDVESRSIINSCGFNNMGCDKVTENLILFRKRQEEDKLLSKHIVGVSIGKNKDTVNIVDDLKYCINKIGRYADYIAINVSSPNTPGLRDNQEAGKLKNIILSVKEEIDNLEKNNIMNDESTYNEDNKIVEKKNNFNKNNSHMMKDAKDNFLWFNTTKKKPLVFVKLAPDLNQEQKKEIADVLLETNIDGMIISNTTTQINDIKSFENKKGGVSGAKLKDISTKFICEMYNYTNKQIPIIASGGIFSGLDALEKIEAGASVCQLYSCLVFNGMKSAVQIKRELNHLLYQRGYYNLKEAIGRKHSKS

Regarding `O=C1OCCC/C=C\[C@H]2OC34C=CCN(Cc5ccccc5)C(=O)[C@H]3N(CCCCCO)C(=O)[C@@H]4C12` (stereo not given in full), the z-score in experiment [1] was 0.379; in experiment [2] it was 0.65; in experiment [3] it was 0.414; in experiment [4], 1.03; in [5], -0.42; in experiment [6] it was -0.0205. Further, the z-score is -0.0419 (inactive) in [7]; 0.803 in [8]; -0.322 in [9]; 1.37 (inactive) in [10]; 0.804 in experiment [11]; -1.08 (inactive) in [12]. Also, the z-score was 1.24 (inactive) in [13]; -0.099 (inactive) in experiment [15]; -0.581 (inactive) in experiment [16]; 0.691 (inactive) in experiment [17]; 0.775 (inactive) in experiment [18]; 1.16 in [19]. Further, the composite z-score was -0.279 (inactive) in [14] and -0.157 in [20].

In the case of `CN(C)CCCNC(=O)[C@@]1(Cc2ccccc2I)c2ccccc2C(=O)N(Cc2ccccc2)[C@H]1c1ccc(CO)cc1`, the z-score in experiment [1] was -2.02; in experiment [2] it was -0.826; in experiment [3], -3.4; in experiment [4], -3.73; in experiment [5], -3.31; in experiment [6], 0.601. In addition, the z-score in [7] is -0.354 (inactive); in [8], -0.681; in experiment [9] it was -1.54; in [10], -3.32 (inactive); in experiment [11] it was -3.78; in experiment [12] it was -3.24 (inactive). Besides, the z-score in [13] is -0.892 (inactive); in [15], 0.292 (inactive); in experiment [16] it was 0.209 (inactive); in [17], 0.0574 (inactive); in [18] it was 0.252 (inactive); in [19], -1.89. For the same compound, the results for the composite z-score in [14] and in experiment [20] were -0.19 (inactive) and 0.24, respectively.

As to `COC(=O)[C@@]1(Cc2ccc(F)cc2)[C@H]2c3cc(C(=O)N(C)C)n(CCO)c3C[C@H]2CN1C(=O)c1ccccc1`, the z-score in experiment [1] was -0.371; in experiment [2], -0.173; in experiment [3], 0.318; in experiment [4], 0.563; in experiment [5], 0.382; in experiment [6], -2.03. Also, the z-score was -0.453 (inactive) in [7]; 0.161 in experiment [8]; 0.243 in experiment [9]; -1.59 (inactive) in [10]; -0.359 in [11]; -0.092 (inactive) in experiment [12]. Further, the z-score is -0.438 (inactive) in experiment [13]; 0.865 (inactive) in experiment [15]; -0.251 (inactive) in [16]; -0.356 (inactive) in experiment [17]; -0.0099 (inactive) in experiment [18]; -0.0323 in experiment [19]. The composite z-score in experiment [14] is -0.844 (inactive); in experiment [20], 0.49.

Consider `CCCC[C@H]1OB(O)C[C@H]2C1=C(C)C[C@H]1C(=O)C=CC(=O)[C@H]12`, for which the z-score is -0.252 in experiment [1]; -1.14 in experiment [2]; -0.799 in experiment [3]; -3.35 in experiment [4]; -3.16 in experiment [5]; -3.39 in [6]. For the same compound, the z-score in [7] is -1.24 (inactive); in experiment [8], -0.937; in [9], -2.13; in experiment [10], -0.443 (inactive); in experiment [11], -0.559; in [12] it was -17.6 (active). For the same compound, the z-score in [13] is -1 (inactive); in experiment [15] it was 0.318 (inactive); in [16], 0.128 (inactive); in experiment [17] it was -0.449 (inactive); in experiment [18], -0.316 (inactive); in [19] it was -0.312. The composite z-score in experiment [14] was -2.54 (inactive); in [20], -0.188.

On to `COc1cc2c(cc1O)C(c1ccc(CN3CCCC3)cc1)N(Cc1cccc(OC(F)(F)F)c1)CC2` (stereo not given), for which the z-score is -4.78 in experiment [1]; 0.0154 in experiment [2]; -5.64 in [3]; -3.22 in experiment [4]; -4.48 in experiment [5]; -3.43 in experiment [6]. Besides, the z-score in experiment [7] is 1.04 (inactive); in [8], -0.955; in experiment [9] it was -2.64; in experiment [10], -4.45 (inactive); in experiment [11], -2.98; in experiment [12], -16.5 (active). Also, the z-score in experiment [13] is -9.24 (active); in experiment [15], -0.103 (inactive); in experiment [16], -1.66 (inactive); in [17], -4.72 (inactive); in experiment [18] it was -3.03 (inactive); in [19], -6.78. In addition, the composite z-score in [14] was 0.364 (inactive); in [20], 0.0673.

As to `COCCOC(=O)N1C(=O)[C@@]2(c3cc(C#CCCO)ccc31)[C@H](c1ccccc1OCCO)N1[C@H](c3ccccc3)[C@H](c3ccccc3)OC(=O)[C@H]1[C@@H]2C(=O)N1CCc2cc(OC)c(OC)cc2C1`, the z-score in experiment [1] is 1.14; in experiment [2], 0.251; in experiment [3] it was 1.37; in experiment [4] it was 0.713; in [5], 0.503; in experiment [6] it was 1.13. Also, the z-score in experiment [7] was 0.808 (inactive); in [8], -0.361; in experiment [9], -1.04; in experiment [10], 0.646 (inactive); in experiment [11] it was -0.321; in experiment [12] it was 1.39 (inactive). Moreover, the z-score in experiment [13] was 0.248 (inactive); in [15] it was 1.26 (inactive); in experiment [16], 2 (inactive); in [17], 0.0965 (inactive); in experiment [18], 0.963 (inactive); in experiment [19] it was 1.19. Also, the composite z-score in [14] was 0.725 (inactive); in [20], 0.132.

For the compound `COC(=O)c1ccc([C@H](NC(=O)c2ccccc2)[C@]2(C)C[C@H]2C2CCCCC2)cc1`, the z-score was -0.844 in experiment [1]; -1.92 in experiment [2]; -0.949 in experiment [3]; -0.831 in [4]; -0.733 in [5]; -1.15 in experiment [6]. The z-score in experiment [7] is -1.16 (inactive); in experiment [8], 0.624; in [9] it was -1.33; in experiment [10], 0.768 (inactive); in [11], 0.38; in experiment [12], 1.28 (inactive). The z-score in [13] was 0.713 (inactive); in experiment [15] it was 0.371 (inactive); in [16] it was 0.832 (inactive); in experiment [17], -1 (inactive); in [18], -0.768 (inactive); in [19], 0.293. Also, the figures for the composite z-score in experiment [14] and in experiment [20] were -0.256 (inactive) and -0.127, respectively.

On to `CO[C@H]1O[C@H](CO)[C@@H](OC(=O)Nc2ccc(C(F)(F)F)cc2)[C@H](OC(=O)Nc2ccccc2-c2ccccc2)[C@@H]1OC(=O)Nc1ccccc1-c1ccccc1`, for which the z-score in experiment [1] was -1.34; in experiment [2], -0.029; in experiment [3], -0.745; in [4], -0.413; in [5], -0.909; in experiment [6], -0.58. Moreover, the z-score in [7] was 0.688 (inactive); in [8], -0.172; in experiment [9] it was -0.35; in experiment [10] it was -1.35 (inactive); in experiment [11], -0.889; in experiment [12], 0.28 (inactive). Moreover, the z-score in experiment [13] is -1.74 (inactive); in [15], 0.77 (inactive); in experiment [16] it was 1.21 (inactive); in experiment [17], -1 (inactive); in experiment [18], 0.0484 (inactive); in experiment [19], -0.94. Besides, the composite z-score in [14] was 0.0823 (inactive); in experiment [20], -0.184.

The values are drawn from PubChem BioAssay.
